TRHR PAM = qHTS for Small Molecule Agonists and Allosteric Enhancers of Human TRH Receptor: Primary Screen for Enhancers | TRHR cells, fluo-8 calcium fluorescence, EC20 TRH enhancement | enhancement, % at 2 µM | actives 0.66% (n = 360,000) | AID 493056, 2011; in the data active = enhancement above about 30%; also: 0% is about no effect
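TRHR-expressing cells loaded with fluo-8 calcium dye were read kinetically (ex 480/em 530) during compound addition, then stimulated with an EC20 of TRH (10 nM final). Enhancement of the Gq-mediated intracellular calcium response was scored.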
PTHR1 agonist = qHTS for PTHR1 Agonists: Primary Screen | Parathyroid hormone/parathyroid hormone-related peptide receptor (Homo sapiens), Q03431 | actives 0.075% (n = 410,000) | HEK293 GP2 PTHR1 cells, GloSensor cAMP luminescence, 1 h | Potency, µM (titrated, usually from 115 µM), for inactives: at the top dose activation, hits mostly activators; also: potency is read from the fitted curve at half-maximal effect; nearly all actives have a fitted effect of over 55% in size
Target sequence (Q03431 whole entry, looked up): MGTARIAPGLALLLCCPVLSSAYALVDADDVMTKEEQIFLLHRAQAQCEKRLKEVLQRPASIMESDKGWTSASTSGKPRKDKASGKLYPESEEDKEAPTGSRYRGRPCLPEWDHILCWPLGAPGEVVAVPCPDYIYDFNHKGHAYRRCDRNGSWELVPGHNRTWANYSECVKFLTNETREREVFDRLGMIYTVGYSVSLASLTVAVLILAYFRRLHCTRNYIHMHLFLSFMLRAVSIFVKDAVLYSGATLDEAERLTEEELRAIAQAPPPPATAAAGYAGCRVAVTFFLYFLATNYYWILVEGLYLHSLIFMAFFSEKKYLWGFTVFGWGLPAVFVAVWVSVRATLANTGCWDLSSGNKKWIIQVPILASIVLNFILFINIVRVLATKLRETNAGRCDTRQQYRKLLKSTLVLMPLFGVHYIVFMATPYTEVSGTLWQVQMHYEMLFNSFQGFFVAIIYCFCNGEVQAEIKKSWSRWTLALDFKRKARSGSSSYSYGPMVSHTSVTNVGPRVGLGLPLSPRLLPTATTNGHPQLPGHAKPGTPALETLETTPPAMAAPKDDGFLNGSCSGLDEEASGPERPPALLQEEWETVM
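HEK-293-derived GP2 cells expressing PTHR1 and a GloSensor cAMP reporter, 3,000/well, plated overnight, given luciferin plus IBMX (each 0.5 mM as added) for 1 h at 37 °C, then compound for 1 h at 37 °C. Luminescence was read after 15 min at room temperature.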
TRPML1 agonist = qHTS for Agonists of the Human Mucolipin Transient Receptor Potential 1 (TRPML1). Mucolipin-1 (Homo sapiens), Q9GZU1. TRPML1-expressing cells, Ca2+ dye fluorescence, FDSS. activation, % (concentration not given with the values). actives 0.12% (n = 410,000); in the data active = activation above about 50%; inconclusive = mostly about 30% to 49%; also: 0% is about no effect
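Agonist activity was taken from a 110 s kinetic Ca2+ dye read on the FDSS after pinning compounds onto TRPML1-DL cells. The cells were seeded at 1,500/well with Tet inducer, incubated about 16 h, then dye-loaded at room temperature.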
TRPML1 blocker = qHTS for Inhibitors of the Human Mucolipin Transient Receptor Potential 1 (TRPML1). TRPML1-inducible cells, Ca2+ dye fluorescence, FDSS; hits give low values; inhibition of EC80 agonist-evoked calcium signal. activity change, negative = inhibition, % (no concentration beside the values). actives 0.02% (n = 390,000); in the data active = activity change below about -50%; inconclusive = between about -30% and that limit;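 also: stimulus is agonist 54-4 at its EC80 concentration; % is scaled to controls: 0 for no effect and ±100 for the full control effect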
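Tet-induced TRPML1-DL cells loaded with Ca8 no-wash calcium dye were read kinetically on FDSS. Compound addition was followed by EC80 agonist 54-4 (4 uM final); inhibition was read over 110 s.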
TRHR ag = qHTS for Small Molecule Agonists and Allosteric Enhancers of Human TRH Receptor: Primary Screen for Agonists; actives 0.18% (n = 360,000); TRHR cells, calcium flux fluo-8, FDSS agonist mode; AID 493084, 2011; Thyrotropin-releasing hormone receptor (Homo sapiens), P34981; activation, % at 2 µM; in the data active = activation above about 30%; also: 0% is about no effect
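Steps: seed TRHR cells overnight; add fluo-8 no-wash Ca dye, RT 30 min–1.5 h; record 10 s baseline; pin-transfer compounds; monitor fluorescence 1 cycle/s for the agonist window. Calcium increases flag candidate agonists.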
HEK293 tox = qHTS of GLP-1 Receptor Inverse Agonists: Cytotox Screen; HEK293 cAMP-luciferase reporter cells, luminescence, 24 h; Potency, µM (titrated, usually from 38.3 µM), without a hit: at the highest dose activity change, negative = inhibition, hits mostly inhibitors; actives 0.13% (n = 410,000); AID 624418, 2012;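 also: loss of luciferase light is scored as toxicity; potency is read from the fitted curve at half-maximal effect; % is scaled to controls: 0 for no effect and ±100 for the full control effect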
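Compound-treated cells are incubated 24 hr at 37 deg C under 5% CO2 after a 12 hour attachment period, then luciferase detection reagent is added and luminescence is measured following 12 min at room temperature; lowered signal indicates toxicity.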
Starred values were filed as active, the others as inactive; i = inactive; ? = inconclusive; . = no result shown; [ ] = another dose, or the depositor's remark. This is a sample that favours compounds with a hit; in the whole collection about 0.93% have one here. Unless noted, calls follow the shape of the dose curve; as a rule, active = well fitted curve in the direction sought with a large enough effect; inconclusive = small, poorly fitted or top-dose-only effect, or another doubt; inactive = no such curve, though single readings can be large; an effect the other way counts as inactive or inconclusive.

SMILES | TRHR PAM | PTHR1 agonist | TRPML1 agonist | TRPML1 blocker | TRHR ag | HEK293 tox
Nc1ccc2c(c1)C(=O)N(c1ccc3ccccc3c1)C2=O | . | . | 0 | . | . | .
CCN(CC)c1ccccc1/C=C/[n+]1ccc(CCCCI)c2ccccc21 | . | . | 1 | . | . | .
O=S(=O)(c1ccc2c(c1)OCCO2)N1CCN(S(=O)(=O)c2ccc3nc(Cl)c(Cl)nc3c2)CC1 | 1 | . | . | . | -1 | .
O=C(NC(=S)NNC(=O)c1ccccc1O)c1ccccc1 | 1 | -6% | 1 | -27 | 3 | -4%
CC(C)(C)n1ncc2c(=O)n(Cc3ccccc3Cl)cnc21 | . | . | 2 | -1 | . | .
CCOC(=O)c1cc2n(c1/N=C/N(C)C)-c1ccccc1C2=O | -2 | i | ? | -22 | 85* | 69%
C#Cc1nc(Nc2cccc(Cl)c2)nc(NC2CCCC2)n1 | -1 | . | . | . | -1 | .
O=C(O)c1cccnc1Sc1ccc(Cl)cc1 | 1 | 50µM* | -1 | -6 | 1 | -3%
CCN(CC)c1ccc2c(C)c(Cl)c(=O)oc2c1 | 3 | i | 3 | -5 | 0 | i
COc1cccc(C(c2sc3ncnn3c2O)N2CCN(C(=O)c3ccco3)CC2)c1 (centres undefined) | 37* | -19% | 0 | 9 | -1 | 0%
COC(=O)c1cnn2c1C(=O)N(Cc1cccs1)CC2 | 34* | i | -1 | 2 | 0 | -7%
COc1ccc(-c2nc3ccccc3c(=O)n2O)cc1 | -2 | 50µM* | 0 | -13 | 1 | 1%
N#C/C(=C/c1ccc(N2CCOCC2)o1)C(=O)Nc1ccccc1 | 10 | -32% | 83* | -17 | 90* | 8%
c1ccc(-c2noc(CSc3nnc(Cc4cccs4)n3-c3ccccc3)n2)cc1 | 40* | -7%[57.5 µM] | 0 | -1 | 1 | 4%
O=C(CCN1C(=O)c2ccccc2C1=O)N1CCOCC1 | -10 | i | -1 | -5 | 0 | -12%
Nc1nc(=S)[nH]c(N)c1N | . | . | -1 | . | . | .
CC1(C)Cc2c(cnn2-c2cccc(F)c2)C(NC(=O)c2ccc[n+]([O-])c2)C1 (centres undefined) | 31* | -22% | 0 | 6 | 0 | -2%
O=C1c2cccc3c(O)ccc(c23)C(=O)N1Cc1ccccc1 | 40* | -27% | 97* | 0 | 154* | i
N/C(CCS(=O)(=O)c1ccc(Cl)cc1)=N\OC(=O)c1ccccc1C(F)(F)F | 7 | -23% | 1 | 17 | -1 | 10µM*
COc1cc(C2CC(=O)OC3=C2C(=O)CC(C)(C)C3)cc(OC)c1OC (centres undefined) | 33* | i | -1 | 6 | 0 | 14%
COC(=O)c1ccc(CSc2nc3ccc(S(N)(=O)=O)cc3[nH]2)cc1 | 36* | -18% | -1 | 4 | 1 | 15%
CCCn1c(=O)c2sccc2n2c(CCCC(=O)NC3CCC(C)CC3)nnc12 (centres undefined) | 37* | -14% | -1 | 17 | 0 | -13%
C=CCC1NS(=O)(=O)OC2CCCC12 (centres undefined) | 37* | -7% | 0 | -3 | 0 | -4%
COC(=O)c1ccc(/C=C2\SC(=S)N(CCCC(=O)NCCCN3CCOCC3)C2=O)cc1 | 0 | -25% | 0 | 3 | 0 | 8.9µM*
COc1cccc(CNc2nc(Cl)nc3nc[nH]c23)c1 | . | . | 0 | . | . | .
SMILES | TRHR PAM | PTHR1 agonist | TRPML1 agonist | TRPML1 blocker | TRHR ag | HEK293 tox
O=C(NC(=S)Nc1ccccc1)c1cc(-c2ccccc2)nc2ccccc12 | -15 | i | 0 | 1 | 2 | 14%
Cc1cccc(NS(=O)(=O)c2cc(C(=O)NCCC3=CCCCC3)ccc2Cl)c1 | 35* | -20%[57.5 µM] | 2 | 12 | 1 | -8%
COC(=O)c1nnn(-c2nonc2N)c1CSc1nc2ccccc2s1 | 3 | -23% | 1 | 11 | 0 | 7%
NC(=Nc1ccc(Cl)cc1)c1ccccc1 | -19 | -20% | 65* | -5 | 31* | -3%
COCCn1c(-c2ccc(OC)cc2)nc2ccccc21 | -4 | i | 4 | 11 | 0 | -11%
O=C(C[n+]1cccc(I)c1)c1ccc(F)cc1 | . | . | 0 | . | . | .
COC(=O)N/N=C(\C)c1ccc(-n2ccnc2)cc1 | 41* | i | -1 | 3 | 0 | 12%
COc1ccc(CN2CCN(Cc3cc4ccccc4o3)CC2CCO)cc1C (centres undefined) | 8 | i | 0 | 6 | 0 | -21%
Cc1ccccc1NS(=O)(=O)c1cc(C(=O)NCCC2=CCCCC2)ccc1Cl | 0 | -44% | 1 | 17 | -2 | -25%
O=C(NNC(=O)c1ccc(Br)o1)c1ccc(NS(=O)(=O)c2cccs2)cc1 | . | -24% | 1 | -9 | . | -8%
Cc1cc(C)n(C(=O)CNC(=O)c2cccs2)n1 | 37* | i | 0 | -9 | 0 | 2%
COc1cccc(N2CCN(c3ncnc4c3c(-c3ccccc3)cn4-c3ccc(F)cc3)CC2)c1 | -5 | -7% | 3 | 7 | 0 | 9%
CCCCn1c(=O)c(CCC(=O)OCC(=O)NC(=O)NCCOC)nc2ccccc21 | -1 | i | 1 | -3 | 0 | 5%
O=c1ccc(N=Nc2ccccc2)ccc1O | 8 | -64% | 0 | 14 | -4 | 11µM*
COc1ccc(C2C(CN3CCOCC3)C(=O)N2c2ccccc2)cc1 (centres undefined) | -6 | i | 0 | -17 | 0 | 12%
CCN(CC)CCCN(Cc1cc2cc3c(cc2[nH]c1=O)OCCO3)C(=O)Nc1ccc(F)cc1 | 32* | i | 0 | 1 | -1 | -22%
C=CCn1c(=NC(=O)c2ccc(S(=O)(=O)N3CCc4ccccc4C3)cc2)sc2cc(S(N)(=O)=O)ccc21 | -1 | i | 0 | -6 | -1 | ?
CC(=O)Nc1c(C)nn(-c2ccc([N+](=O)[O-])cc2)c1C | 37* | -24% | 0 | -11 | 0 | 2%
Cc1cc(Cl)ccc1NC(=S)Nc1ccccn1 | -9 | -23% | 2 | 19 | 1 | ?
COC(=O)c1cc2n(n1)CCN(Cc1ccccc1Cl)C2=O | 32* | i | 0 | -12 | 0 | -1%
O=c1ccc2[n+]([O-])c3ccc(O)cc3oc-2c1 | 0 | i | 1 | -3 | 4 | 1%
O=C(O)c1ccccc1C(=O)Nc1ccc(Nc2ccc([N+](=O)[O-])cc2[N+](=O)[O-])cc1 | 35* | i | 0 | -4 | 0 | -25%
C=CCN1CN(Cc2ccco2)CNC1=S | -2 | -22% | 0 | -8 | 1 | 5%

Bioassay records deposited in PubChem by National Center for Advancing Translational Sciences (NCATS).
